Experimental data published in PubChem BioAssay AID1159580 (chemical genetic matrix, 2015).
The campaign covered roughly 5,500 compounds. About 2,000 (36%) were called active. Inconclusive results (about 18%) are left out. Rule as the data show it: active = normalized growth mostly below about 0.91 (no sharp cut-off); inconclusive = no clear call, values can overlap the other calls; inactive = mostly above about 0.92. The list shows a part of the results.

Experiment: chemical genetic growth profiling, strain panel (AID 1159580);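 also: tested at 20 µM; growth read once vehicle control cultures reached saturation at 30 °C; 1 = growth at the plate median or of vehicle wells; lower values mean less growth of the strain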
Settings: growth OD
[1] = S. cerevisiae deletion strains, locus YDL101C, strain DUN1, hits give low values
[2] = S. cerevisiae deletion strains, locus YHR030C, strain SLT2, hits give low values
[3] = S. cerevisiae deletion strains, locus YAL013W, strain DEP1, hits give low values
[4] = S. cerevisiae deletion strains, locus YBR229C, strain ROT2, hits give low values
[5] = S. cerevisiae deletion strains, locus YDR150W, strain NUM1, hits give low values
[6] = S. cerevisiae deletion strains, locus YEL061C, strain CIN8, hits give low values
[7] = S. cerevisiae deletion strains, locus YGR078C, strain PAC10, hits give low values
[8] = S. cerevisiae deletion strains, locus YGR229C, strain SMI1, hits give low values
[9] = S. cerevisiae deletion strains, locus YHR087W, strain rtc3, hits give low values
[10] = S. cerevisiae deletion strains, locus YJR043C, strain POL32, hits give low values
[11] = S. cerevisiae deletion strains, locus YJR075W, strain HOC1, hits give low values
[12] = S. cerevisiae deletion strains, locus YKL190W, strain CNB1, hits give low values
[13] = S. cerevisiae deletion strains, locus YLR039C, strain RIC1, hits give low values
[14] = S. cerevisiae deletion strains, locus YLR058C, strain SHM2 (second series), hits give low values
[15] = S. cerevisiae deletion strains, locus YLR085C, strain ARP6, hits give low values
[16] = S. cerevisiae deletion strains, locus YLR262C, strain YPT6, hits give low values
[17] = S. cerevisiae deletion strains, locus YML094W, strain GIM5, hits give low values
[18] = S. cerevisiae deletion strains, locus YMR219W, strain ESC1, hits give low values
[19] = S. cerevisiae deletion strains, locus YMR263W, strain SAP30, hits give low values
[20] = S. cerevisiae deletion strains, locus YNL128W, strain TEP1, hits give low values
[21] = S. cerevisiae deletion strains, locus YNL153C, strain GIM3, hits give low values
[22] = S. cerevisiae deletion strains, locus YNL298W, strain CLA4 (second series), hits give low values
[23] = S. cerevisiae deletion strains, locus YNL322C, strain KRE1, hits give low values
[24] = S. cerevisiae deletion strains, locus YNR030W, strain Alg12, hits give low values
[25] = S. cerevisiae deletion strains, locus YPL055C, strain LGE1, hits give low values
[26] = S. cerevisiae deletion strains, locus YPL241C, strain CIN2, hits give low values
[27] = S. cerevisiae deletion strains, locus YPR135W, strain CTF4, hits give low values

Measured: normalized growth

FC(F)(F)c1ccc(NC(=S)Nc2ccc(C(F)(F)F)cc2Cl)c(Cl)c1
active: [2] 0.83 | S. cerevisiae deletion strains, locus YLR113W, strain HOG1, hits give low values 0.836
inactive: S. cerevisiae deletion strains, locus YAR019C, strain CDC15, hits give low values 0.964 | S. cerevisiae deletion strains, locus YBL105C, strain PKC1, hits give low values 0.969 | S. cerevisiae deletion strains, locus YBR135W, strain CKS1, hits give low values 0.955 | S. cerevisiae deletion strains, locus YBR136W, strain MEC1, hits give low values 0.969 | S. cerevisiae deletion strains, locus YBR160W, strain CDC28, hits give low values 0.948 | S. cerevisiae deletion strains, locus YDL017W, strain CDC7, hits give low values 0.965 | S. cerevisiae deletion strains, locus YDL028C, strain MPS1, hits give low values 0.952 | [1] 0.993 | S. cerevisiae deletion strains, locus YDL108W, strain KIN28, hits give low values 0.946 | S. cerevisiae deletion strains, locus YDL132W, strain cdc53, hits give low values 0.949 | S. cerevisiae deletion strains, locus YDL214C, strain PRR2, hits give low values 0.921 | S. cerevisiae deletion strains, locus YDR052C, strain DBF4, hits give low values 0.979 | S. cerevisiae deletion strains, locus YDR054C, strain cdc34, hits give low values 0.976 | S. cerevisiae deletion strains, locus YDR226W, strain ADK1, hits give low values 0.936 | S. cerevisiae deletion strains, locus YDR477W, strain SNF1, hits give low values 0.938 | S. cerevisiae deletion strains, locus YER123W, strain YCK3, hits give low values 0.902 | S. cerevisiae deletion strains, locus YER133W, strain GLC7, hits give low values 0.933 | S. cerevisiae deletion strains, locus YFL009W, strain cdc4, hits give low values 0.921 | S. cerevisiae deletion strains, locus YFL029C, strain CAK1, hits give low values 0.968 | S. cerevisiae deletion strains, locus YFR003C, strain YPI1, hits give low values 0.955 | S. cerevisiae deletion strains, locus YFR019W, strain FAB1, hits give low values 0.932 | S. cerevisiae deletion strains, locus YFR028C, strain CDC14, hits give low values 0.953 | S. cerevisiae deletion strains, locus YGR040W, strain KSS1, hits give low values 0.929 | S. cerevisiae deletion strains, locus YGR052W, strain FMP48, hits give low values 0.937 | S. cerevisiae deletion strains, locus YGR092W, strain DBF2, hits give low values 0.911 | S. cerevisiae deletion strains, locus YHR079C, strain IRE1, hits give low values 0.948 | S. cerevisiae deletion strains, locus YHR082C, strain KSP1, hits give low values 0.926 | S. cerevisiae deletion strains, locus YHR205W, strain SCH9, hits give low values 0.919 | S. cerevisiae deletion strains, locus YIL147C, strain SLN1, hits give low values 0.962 | S. cerevisiae deletion strains, locus YJL095W, strain BCK1, hits give low values 0.919 | S. cerevisiae deletion strains, locus YJL128C, strain PBS2, hits give low values 0.956 | S. cerevisiae deletion strains, locus YJL157C, strain FAR1, hits give low values 0.928 | S. cerevisiae deletion strains, locus YJR016C, strain ILV3, hits give low values 0.966 | S. cerevisiae deletion strains, locus YJR066W, strain TOR1 (second series), hits give low values 0.95 | S. cerevisiae deletion strains, locus YJR066W, strain TOR1, hits give low values 0.886 | S. cerevisiae deletion strains, locus YKL048C, strain ELM1, hits give low values 0.946 | S. cerevisiae deletion strains, locus YKL067W, strain YNK1, hits give low values 0.907 | S. cerevisiae deletion strains, locus YKL101W, strain HSL1, hits give low values 0.898 | S. cerevisiae deletion strains, locus YKL193C, strain SDS22, hits give low values 0.954 | S. cerevisiae deletion strains, locus YKL203C, strain TOR2, hits give low values 1.03 | S. cerevisiae deletion strains, locus YLR133W, strain CKI1, hits give low values 0.923 | S. cerevisiae deletion strains, locus YLR403W, strain SFP1, hits give low values 0.949 | S. cerevisiae deletion strains, locus YML070W, strain DAK1, hits give low values 0.902 | S. cerevisiae deletion strains, locus YMR001C, strain CDC5, hits give low values 0.961 | S. cerevisiae deletion strains, locus YMR205C, strain PFK2 (second series), hits give low values 0.929 | S. cerevisiae deletion strains, locus YMR277W, strain FCP1, hits give low values 0.944 | S. cerevisiae deletion strains, locus YNL006W, strain LST8, hits give low values 0.961 | S. cerevisiae deletion strains, locus YNL020C, strain ARK1, hits give low values 0.887 | S. cerevisiae deletion strains, locus YNL161W, strain CBK1, hits give low values 0.967 | S. cerevisiae deletion strains, locus YNL183C, strain NPR1, hits give low values 0.929 | S. cerevisiae deletion strains, locus YNL207W, strain RIO2, hits give low values 0.948 | S. cerevisiae deletion strains, locus YNL222W, strain SSU72, hits give low values 0.95 | S. cerevisiae deletion strains, locus YNL307C, strain MCK1 (second series), hits give low values 0.888 | S. cerevisiae deletion strains, locus YOL078W, strain AVO1, hits give low values 0.955 | S. cerevisiae deletion strains, locus YOL136C, strain PFK27, hits give low values 0.908 | S. cerevisiae deletion strains, locus YOR061W, strain CKA2, hits give low values 0.911 | S. cerevisiae deletion strains, locus YOR119C, strain RIO1, hits give low values 0.954 | S. cerevisiae deletion strains, locus YOR231W, strain MKK1, hits give low values 0.92 | S. cerevisiae deletion strains, locus YOR329C, strain SCD5, hits give low values 0.971 | S. cerevisiae deletion strains, locus YPL031C, strain PHO85, hits give low values 0.945 | S. cerevisiae deletion strains, locus YPL153C, strain RAD53, hits give low values 0.927 | S. cerevisiae deletion strains, locus YPL204W, strain HRR25, hits give low values 0.916 | S. cerevisiae deletion strains, locus YPL209C, strain IPL1, hits give low values 0.972 | S. cerevisiae deletion strains, locus YPL256C, strain CLN2, hits give low values 0.929 | S. cerevisiae deletion strains, locus YPR025C, strain CCL1, hits give low values 0.966 | S. cerevisiae deletion strains, locus YPR106W, strain ISR1, hits give low values 0.956 | S. cerevisiae deletion strains, locus YPR111W, strain DBF20, hits give low values 0.929 | S. cerevisiae deletion strains, strain NNK1, hits give low values 0.959 | S. cerevisiae deletion strains, strain TSCII, hits give low values 0.97

NNC(=S)Nc1cc(C(F)(F)F)ccc1Cl
inactive: [5] 0.872 | [8] 0.997 | [9] 0.938 | [11] 0.92 | [14] 0.977 | [18] 0.978 | [19] 0.914 | [23] 0.993
active: [3] 0.926 | [4] 0.87 | S. cerevisiae deletion strains, locus YCL061C, strain MRC1, hits give low values 0.828 | [1] 0.875 | S. cerevisiae deletion strains, locus YDL134C, strain PPH21, hits give low values 0.86 | [6] 0.807 | [7] 0.848 | [2] 0.324 | [10] 0.88 | [12] 0.64 | [13] 0.711 | [15] 0.298 | [16] 0.804 | [17] 0.81 | [20] 0.858 | [21] 0.899 | [22] 0.408 | [24] 0.525 | [25] 0.786 | [26] 0.664 | [27] 0.373

NC(=S)Nc1cc(Cl)ccc1Cl
inactive: [3] 0.99 | [4] 0.976 | [1] 0.975 | [5] 0.906 | [6] 0.961 | [7] 0.975 | [8] 1 | [2] 0.888 | [9] 0.953 | [10] 0.997 | [11] 0.997 | [12] 0.999 | [13] 0.947 | [14] 0.981 | [15] 0.919 | [16] 0.979 | [17] 0.915 | [18] 1 | [19] 0.969 | [20] 0.993 | [21] 1 | [22] 0.944 | [23] 0.987 | [24] 0.988 | [25] 0.835 | [26] 0.988 | [27] 0.84 | S. cerevisiae strains, strain wild type, hits give low values 0.99
